Measured values as given in PubChem BioAssay (Tox21).
Records with an inconclusive call do not appear. Calls of active or inactive are those of the source. Unless noted, calls follow the shape of the dose curve; as a rule, active = well fitted curve in the direction sought with a large enough effect in the repeat runs; inconclusive = weak or mixed curves; inactive = no such curve, though single readings can be large; an effect the other way counts as inactive or inconclusive.

Experiments:
[1] = qHTS assay to identify small molecule agonists of the vitamin D receptor (VDR) signaling pathway - cell viability counter screen (AID 743224); also: series mostly up to about 63 µM; nearly all actives have a fitted effect of over 50% in size
Outline: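 Here cell health was gauged by luminescent ATP detection (CellTiter-Glo, 30 min RT) in VDR-bla cells that had been incubated with test compounds for 16 h at 37C and 5% CO2.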

[2] = qHTS assay to identify small molecule antagonists of the vitamin D receptor (VDR) signaling pathway - cell viability counter screen (AID 743225); also: nearly all actives have a fitted effect of over 50% in size
Outline: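 Cytotoxicity counter screen read by CellTiter-Glo luminescence (30 min, room temperature) in the same wells as the VDR-bla antagonist readout. HEK 293T VDR-UAS-bla cells had 16 h at 37C with compound and 3 nM (final) 1-alpha,25-dihydroxyvitamin D3, then 2 h with FRET substrate.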

[3] = qHTS assay to identify small molecule agonists of the NFkB signaling pathway (AID 1159509; active = well fitted curve in the direction sought with a large enough effect in the signal ratio in the repeat runs, not every such curve was filed as active; the % refers to the signal ratio; also: series mostly up to about 61 µM)
Outline: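 NFkB-bla ME-180 cells with a beta-lactamase reporter under an NF-kB response element were plated overnight, treated with compounds in DMSO for 5 hr at 37 C, then loaded with FRET substrate for 1.5 hr at room temperature.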

[4] = qHTS assay to identify small molecule agonists of the NFkB signaling pathway - cell viability counter screen (AID 1159515; calls by dose curve; also: series mostly up to about 61 µM; nearly all actives have a fitted effect of over 55% in size)
Outline: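 5 hr compound treatment of NFkB-bla ME-180 cells (2,000/well, seeded overnight beforehand), followed by reporter substrate for 1.5 hr. CellTiter-Glo added afterward; luminescence after 30 min RT.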

[5] = qHTS assay to identify small molecule agonists of the endoplasmic reticulum stress response signaling pathway - cell viability counter screen (AID 1159517; calls by dose curve;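 also: HeLa cells carrying an ER stress response element beta-lactamase reporter; series mostly up to about 61 µM; nearly all actives have a fitted effect of over 50% in size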)
Outline: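 Luminescence readout: CellTiter-Glo, 30 min RT, same wells as the ESRE-bla reporter read. HeLa ESRE-bla, 1,500 cells/well, o/n 37 C; cpd 5 hr 37 C/5% CO2.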

[6] = target: Nuclear receptor ROR-gamma (Homo sapiens) (UniProt P51449); test: qHTS assay to identify small molecule antagonists of the retinoid-related orphan receptor gamma (ROR-gamma) signaling pathway (AID 1159521; also: top concentration of the series differs between compounds; nearly all actives have a fitted effect of over 50% in size)
Outline: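 Antagonist read-out: drop in luminescence (ONE-Glo) from an RORE-LUC reporter in CHO cells with doxycycline-inducible ROR-gamma; 2 hr compound pretreatment, 1 uM doxycycline, 16 hr incubation at 37 C.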

[7] = qHTS assay to identify small molecule agonists of the AP-1 signaling pathway - cell viability counter screen (AID 1159525; calls by dose curve; also: nearly all actives have a fitted effect of over 55% in size)
Outline: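 ME-180 AP-1-bla, 2500 cells/well, Opti-MEM + 0.5% dialyzed FBS; overnight 37 °C; cpd 15-pt titration, 5 h 37 °C; CellTiter-Glo 30 min RT; luminescence read; normalised to TOAB and DMSO controls.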

[8] = qHTS assay to identify small molecule agonists of the AP-1 signaling pathway (AID 1159526; calls by dose curve)
[9] = qHTS assay to identify small molecule antagonists of the retinoid-related orphan receptor gamma (ROR-gamma) signaling pathway - cell viability counter screen (AID 1159520); also: nearly all actives have a fitted effect of over 50% in size
Outline: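 Tet-on ROR gamma CHO cells (1,000/well) were plated 4 hr, given compounds in DMSO for 2 hr at 37 C, then induced with 1 uM final doxycycline for 16 hr. Viability was read as ATP by CellTiter-Glo luminescence after 30 min.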

[10] = qHTS assay to identify small molecule agonists of the endoplasmic reticulum stress response signaling pathway (AID 1159516; active = well fitted activation curve with a large enough effect in the signal ratio in the repeat runs, not every such curve was filed as active; the % refers to the signal ratio)
Outline: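 Reporter HeLa cells (ESRE-beta-lactamase) underwent 5 hr compound incubation at 37 C and 5% CO2 in quantitative HTS format. Detection followed 2 hr of FRET substrate loading at room temperature.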

Measured: Potency

CC(C)(C)NC(N)=O
inactive: [1] | [2] | [3] | [4] | [5] | [6] | [7] | [8]

CN(C)C(=O)CNC(=O)Cc1ccccc1
inactive: [1] | [2] | [3] | [4] | [5] | [9] | [6] | [7] | [8]

CC(C)CC(=O)O
inactive: [1] | [2] | [3] | [4] | [5] | [9] | [8]

CN1C(C)(C)CCCC1(C)C
inactive: [1] | [2] | [3] | [4] | [9] | [6] | [7] | [8]

C=C(C)C1CCC(C)(O)CC1 (stereo not given)
inactive: [1] | [2] | [3] | [4] | [5] | [9] | [6] | [7] | [8]

CN=C(NC#N)Nc1ccc(C2=NNC(=O)CC2C)cc1 (stereo not given)
inactive: [2] | [3] | [4] | [5] | [9] | [6] | [7] | [8]

COc1ccc(S(=O)(=O)N2c3ccc(Cl)cc3[C@@](O)(c3ccccc3Cl)[C@H]2C(=O)N2CCC[C@@H]2C(N)=O)cc1OC
inactive: [1] | [2] | [3] | [4] | [9] | [6] | [7] | [8]

C=C1CC/C=C(\C)CC[C@@H]2[C@@H]1CC2(C)C
inactive: [1] | [2] | [3] | [4] | [5] | [9] | [6] | [7] | [8]

CC(CC=O)CCCC(C)(C)O (stereo not given)
inactive: [2] | [3] | [4] | [5] | [6] | [7] | [8]

CC(=O)NCc1c(I)c(NC(C)=O)c(I)c(C(=O)O)c1I
inactive: [1] | [2] | [3] | [4] | [9] | [7] | [8]

CC(COC(C)(C)C)OCCCO (stereo not given)
inactive: [1] | [2] | [3] | [4] | [5] | [9] | [6] | [7] | [8]

CN(C)c1ccc(C=O)cc1
inactive: [1] | [2] | [3] | [4] | [5] | [9] | [6] | [7] | [8]

COc1cc(N)ccc1C
inactive: [2] | [3] | [4] | [5] | [9] | [8]

COc1ccc2c(c1)C(=O)N(CCc1ccc(S(=O)(=O)NC(=O)NC3CCCCC3)cc1)C(=O)C2(C)C
inactive: [1] | [2] | [3] | [4] | [5] | [9] | [6] | [7] | [8]

Cc1cc(Cl)c(C)cc1Cl
inactive: [1] | [2] | [3] | [4] | [10] | [6] | [7] | [8]

COP(=O)(OC)OC(c1ccc(Cl)cc1)P(=O)(OC)OC (stereo not given)
inactive: [1] | [2] | [3] | [10] | [9] | [7] | [8]

O=C(O)c1ccc(Cl)cc1Cl
inactive: [1] | [2] | [3] | [10] | [5] | [9] | [7] | [8]

O=C(O)Cc1cn(-c2ccccc2)nc1-c1ccc(Cl)cc1
inactive: [2] | [3] | [10] | [5] | [9] | [6] | [7] | [8]

CCOC(=O)c1ncn2c1CN(C)C(=O)c1cc(F)ccc1-2
inactive: [1] | [2] | [3] | [10] | [5] | [9] | [6] | [8]

CC[C@H](C)C(=O)O[C@H]1C[C@H](O)C=C2C=C[C@H](C)[C@H](CC[C@@H](O)C[C@@H](O)CC(=O)O)[C@H]21
inactive: [1] | [2] | [3] | [10] | [5] | [9] | [6] | [7] | [8]

CC1=CCC(C(C)C)=CC1
inactive: [1] | [2] | [10] | [5] | [7] | [8]

COc1ccc(Br)c(C)c1
inactive: [1] | [2] | [3] | [5] | [7] | [8]

CC(=O)/C=C/C1C(C)=CCC(C)C1(C)C (stereo not given)
inactive: [1] | [2] | [3] | [10] | [9] | [6] | [7] | [8]

O=C(CCN1CCN(CCO)CC1)N1c2ccccc2Sc2ccc(C(F)(F)F)cc21
inactive: [1] | [2] | [3] | [5] | [9] | [6] | [7] | [8]

OCCC(F)(F)C(F)(F)C(F)(F)C(F)(F)C(F)(F)C(F)(F)C(F)(F)C(F)(F)F
inactive: [1] | [2] | [3] | [10] | [6] | [7] | [8]

COC(=O)[C@@H]1[C@H]2C[C@H]3c4[nH]c5ccccc5c4CCN3C[C@@H]2CC[C@@H]1O
inactive: [1] | [2] | [3] | [10] | [5] | [9] | [6] | [7] | [8]
